A short description of experiment [1]: qHTS assay to identify small molecule antagonists of the estrogen receptor alpha (ER-alpha) signaling pathway using the BG1 cell line in the presence of 0.1 nM 17-beta-estradiol - cell viability counter screen (AID 1259241). Also: nearly all actives have a fitted effect of over 40% in size. Also: potency is read from the fitted curve at half-maximal effect. In outline:
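In this screen, hormone-deprived VM7Luc4E2 cells were seeded at 4,000 per well, dosed with compound and 0.1 nM estradiol final, and incubated 22 hr at 37C and 5% CO2; fluorogenic live-cell protease signal reported viability.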

A short description of experiment [2]: qHTS assay to identify small molecule antagonists of the androgen receptor (AR) signaling pathway using the MDA cell line in the presence of 0.5 nM R1881 - cell viability counter screen (AID 1259242). Also: nearly all actives have a fitted effect of over 45% in size. Also: potency is read from the fitted curve at half-maximal effect. The essentials: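 Steps: plate MDA-kb2 cells, rest 5 hr at 37C without CO2; pin in compounds in DMSO; add R1881 to 0.5 nM final; incubate 16 hr; add CellTiter-Fluor, 30 min; read fluorescence.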
Background: Quantitative high-throughput screening tests each substance at several concentrations.

The nature of experiment [3]: qHTS assay to identify small molecule phospholipidosis (PLD) inducers (AID 1259344; active = well fitted curve in the direction sought with a large enough effect; an effect the other way counts as inactive or inconclusive). In outline: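 Image-based: LipidTOX Red pit count/intensity per well and per cell; HepG2, 24 h compound at 37 C, PFA fixation, Hoechst counterstain.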
Experiment [4] is described as follows: qHTS assay to identify small molecule HDAC inhibitors (AID 1259364). Also: potency is read from the fitted curve at half-maximal effect.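 Also: wild-type HCT-116 cells with endogenous class I/II HDAC activity; nearly all actives have a fitted effect of over 45% in size.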 In outline: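 Cells (HCT-116, wild type) are seeded at 1,500 per well, incubated overnight, treated with compound in DMSO for 2 hr, then developed with HDAC-Glo I/II reagent for 30 min at room temperature.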
Experiment [5] in a line: qHTS assay to identify small molecule HDAC inhibitors - cell viability counter screen (AID 1259365). Also: series mostly up to about 92 µM; nearly all actives have a fitted effect of over 50% in size. The essentials:
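Measured quantity is CellTiter-Glo luminescence from wild-type HCT-116 cells after compound incubation of 2hr at 37C, 5% CO2; reagent developed 30min at room temperature.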

Experiment [6] in a line: qHTS assay to identify small molecule agonists of the sonic hedgehog signaling (Shh) pathway - cell viability counter screen (AID 1259366). Also: nearly all actives have a fitted effect of over 50% in size. Also: potency is read from the fitted curve at half-maximal effect. In outline:
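In quantitative high-throughput format, 3T3 Gli1-Luc cells were exposed to compounds for 24hr and multiplexed for viability using CellTiter-Fluor, incubated 1hr at 37C before the fluorescence read.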

The nature of experiment [7]: qHTS assay to identify small molecule antagonists of the sonic hedgehog signaling (Shh) pathway - cell viability counter screen (AID 1259367). Also: nearly all actives have a fitted effect of over 55% in size. Also: potency is read from the fitted curve at half-maximal effect. The essentials:
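Tox21 library chemicals were tested on a Gli1-Luc NIH/3T3 clone (2,000 cells/well) stimulated by conditioned medium; viability was quantified as fluorescence from CellTiter-Fluor reagent added at 23 hr.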

A short description of experiment [8]: qHTS assay to identify small molecule agonists of the sonic hedgehog signaling (Shh) pathway (AID 1259368; calls by dose curve;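 also: NIH/3T3-derived 3T3Gli1-Luc cells carrying a stable Gli1-driven firefly luciferase reporter; series mostly up to about 92 µM; nearly all actives have a fitted effect of over 15% in size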). In outline: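 Cells of a mouse NIH/3T3 clone stably expressing luciferase under the Gli1 transcriptional response element are exposed to test chemicals for 24 hr at 37 C. Pathway activation is detected as a rise in luminescence.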
Experiment [9] in a line: qHTS assay to identify small molecule antagonists of the sonic hedgehog signaling (Shh) pathway (AID 1259369; calls by dose curve; also: nearly all actives have a fitted effect of over 45% in size; also: potency is read from the fitted curve at half-maximal effect). The essentials: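 Cells are plated and held 4hr at 37 C, compounds (DMSO) are pinned in, conditioned medium is added to stimulate the pathway, and after 24hr luciferase reagent is added for 30min before luminescence is read.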
In experiment [10] the target is Estrogen receptor beta (Homo sapiens) (UniProt Q92731). Put plainly: qHTS assay to identify small molecule agonists of the estrogen receptor beta (ER-beta) signaling pathway (AID 1259377; active = well fitted activation curve with a large enough effect in the signal ratio in the repeat runs, not every such curve was filed as active; the % refers to the signal ratio). In outline: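 Reporter cells (HEK293T, ER-beta-UAS-bla) receive compounds or DMSO after a 6 hr pre-incubation. They then incubate 16 hr at 37C/5% CO2, and fluorescence from LiveBLAzer B/G substrate is measured after 2 hours at room temperature.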

For experiment [11] the target is unchanged. The experiment can be described thus: qHTS assay to identify small molecule antagonists of the estrogen receptor beta (ER-beta) signaling pathway (AID 1259378; active = well fitted inhibition curve with a large enough effect in the signal ratio in the repeat runs, not every such curve was filed as active; the % refers to the signal ratio; also: potency is read from the fitted curve at half-maximal effect). In outline:
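ER-beta-UAS-bla HEK293T cells in 2% charcoal-stripped FBS medium treated with compound plus 1nM final 17-beta-estradiol for 16 hr at 37C. Beta-lactamase reporter read by FRET substrate fluorescence after 2 hours at room temperature.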

Experiment [12] is described as follows: qHTS assay to identify small molecule agonists of the androgen receptor (AR) signaling pathway in the presence of an antagonist - cell viability counter screen (AID 1259379). Also: nearly all actives have a fitted effect of over 25% in size. Also: potency is read from the fitted curve at half-maximal effect. The essentials:
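Cytotoxicity is assessed by CellTiter-Fluor in MDA-kb2 cells carrying an MMTV-driven luciferase reporter. Cells receive 3.0uM nilutamide plus compounds at 15 concentrations and incubate 16 hr at 37C without CO2 before fluorescence reading.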

Experiment [13] is described as follows: qHTS assay to identify small molecule agonists of the estrogen receptor beta (ER-beta) signaling pathway - cell viability counter screen (AID 1259380). Also: nearly all actives have a fitted effect of over 30% in size. Also: potency is read from the fitted curve at half-maximal effect. In outline: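 Cytotoxicity is measured in parallel with the reporter screen: after 16 hr compound exposure at 37C and a 2 hr LiveBLAzer step, CellTiter-Glo is added to the same ER-beta-UAS-bla HEK293T wells and luminescence read after 30 min.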

Experiment [14] in a line: qHTS assay to identify small molecule antagonists of the estrogen receptor beta (ER-beta) signaling pathway - cell viability counter screen (AID 1259382). Also: nearly all actives have a fitted effect of over 55% in size. Also: potency is read from the fitted curve at half-maximal effect. In outline: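 Cytotoxicity counter screen multiplexed with the beta-lactamase antagonist assay: GripTite HEK293T ER-beta-bla cells were treated 16 hr with test chemicals in the presence of 1nM 17-beta-estradiol, and viability was measured by CellTiter-Glo.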

Experiment [15] concerns the target Estrogen receptor (Homo sapiens) (UniProt P03372). Put plainly: qHTS assay to identify small molecule agonists of the estrogen receptor alpha (ER-alpha) signaling pathway in the presence of an antagonist (AID 1259383; calls by dose curve; also: top concentration of the series differs between compounds; nearly all actives have a fitted effect of over 15% in size). The essentials:
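Agonist-mode confirmation in the presence of the ER antagonist ICI-182,780 at 10.0nM final. Breast-derived VM7Luc4E2 reporter cells were exposed to compounds for 22hr, and ERE-driven luciferase was quantified by luminescence.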

A short description of experiment [16]: qHTS assay to identify small molecule agonists or antagonists of the thyroid stimulating hormone receptor (TSHR) signaling pathway - wild type cell line counter screen (AID 1259384; calls by dose curve). In outline:
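Wild-type Hek293 cells, 800/well, 18 h at 37C, then compound with Ro20-1724 for 30 min RT. cAMP by HTRF (cAMP-d2/anti-cAMP cryptate), 1 h RT, fluorescence read. 15 concentrations, triplicates.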

In experiment [17] the target is Thyrotropin receptor (Homo sapiens) (UniProt P16473). The experiment can be described thus: qHTS assay to identify small molecule antagonists of the thyroid stimulating hormone receptor (TSHR) signaling pathway (AID 1259385; calls by dose curve; also: nearly all actives have a fitted effect of over 20% in size; also: potency is read from the fitted curve at half-maximal effect). In outline:
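TSHR-HEK293 cells (800/well) plated 18 h, then compounds with Ro20-1724 and TSH at 1.5 ng/mL final, 30 min at room temperature. cAMP quantified by HTRF (cAMP-d2/anti-cAMP-cryptate, 1 h); 15 concentrations in triplicate.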

Experiment [18] deals with Estrogen receptor (Homo sapiens) (UniProt P03372). Put plainly: qHTS assay to identify small molecule antagonists of the estrogen receptor alpha (ER-alpha) signaling pathway using the BG1 cell line in the presence of 0.1 nM 17-beta-estradiol (AID 1259244). Also: nearly all actives have a fitted effect of over 50% in size. Also: potency is read from the fitted curve at half-maximal effect. The essentials:
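Antagonist mode: compounds in DMSO are pinned onto VM7Luc4E2 reporter cells, 0.1 nM final 17beta-estradiol is added, and after 22 h at 37C luciferase luminescence is measured with ONE-Glo.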

In experiment [19] the target is Androgen receptor (Homo sapiens) (UniProt P10275). Put plainly: qHTS assay to identify small molecule agonists of the androgen receptor (AR) signaling pathway in the presence of an antagonist (AID 1259381; calls by dose curve; also: nearly all actives have a fitted effect of over 15% in size). In outline:
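Agonist-mode confirmation screen: human MDA-kb2 cells stably expressing luciferase under an MMTV promoter bearing AR and GR response elements, co-treated with 3.0uM nilutamide (final). Luminescence measured after 16hr compound incubation.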

Values joined by “and” are separate entries in the source; they are usually repeats but may differ in a detail not shown here. Identical values can stand only once. Results filed as inconclusive are left out. More than one record can exist for a structure, and the calls need not agree. Active and inactive are the calls of the source. Unless noted, calls follow the shape of the dose curve; as a rule, active = well fitted curve in the direction sought with a large enough effect in the repeat runs; inconclusive = weak or mixed curves; inactive = no such curve, though single readings can be large; an effect the other way counts as inactive or inconclusive.

Thyrotropin receptor (Homo sapiens), sequence (P16473 whole entry, looked up): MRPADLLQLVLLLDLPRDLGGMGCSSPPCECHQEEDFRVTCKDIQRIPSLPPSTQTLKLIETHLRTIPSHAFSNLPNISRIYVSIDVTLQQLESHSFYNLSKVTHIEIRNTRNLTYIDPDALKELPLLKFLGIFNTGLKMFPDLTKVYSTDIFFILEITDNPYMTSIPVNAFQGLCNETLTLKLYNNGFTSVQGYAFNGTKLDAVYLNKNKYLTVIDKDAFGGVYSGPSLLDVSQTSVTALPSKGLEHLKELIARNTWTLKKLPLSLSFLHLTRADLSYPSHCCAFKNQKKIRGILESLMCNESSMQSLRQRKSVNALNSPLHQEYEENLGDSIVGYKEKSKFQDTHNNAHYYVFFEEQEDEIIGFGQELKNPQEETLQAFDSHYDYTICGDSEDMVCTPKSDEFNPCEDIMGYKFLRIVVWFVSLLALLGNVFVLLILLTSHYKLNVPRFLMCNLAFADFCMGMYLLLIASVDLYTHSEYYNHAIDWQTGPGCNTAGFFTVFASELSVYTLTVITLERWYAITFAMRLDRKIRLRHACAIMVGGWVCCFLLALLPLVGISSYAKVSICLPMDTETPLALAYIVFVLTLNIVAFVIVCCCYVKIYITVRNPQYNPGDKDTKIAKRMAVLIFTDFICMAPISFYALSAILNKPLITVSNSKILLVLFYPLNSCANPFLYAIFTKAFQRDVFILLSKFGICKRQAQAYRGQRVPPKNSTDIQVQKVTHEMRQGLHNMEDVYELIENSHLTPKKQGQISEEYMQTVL
Estrogen receptor beta (Homo sapiens), sequence (Q92731 whole entry, looked up): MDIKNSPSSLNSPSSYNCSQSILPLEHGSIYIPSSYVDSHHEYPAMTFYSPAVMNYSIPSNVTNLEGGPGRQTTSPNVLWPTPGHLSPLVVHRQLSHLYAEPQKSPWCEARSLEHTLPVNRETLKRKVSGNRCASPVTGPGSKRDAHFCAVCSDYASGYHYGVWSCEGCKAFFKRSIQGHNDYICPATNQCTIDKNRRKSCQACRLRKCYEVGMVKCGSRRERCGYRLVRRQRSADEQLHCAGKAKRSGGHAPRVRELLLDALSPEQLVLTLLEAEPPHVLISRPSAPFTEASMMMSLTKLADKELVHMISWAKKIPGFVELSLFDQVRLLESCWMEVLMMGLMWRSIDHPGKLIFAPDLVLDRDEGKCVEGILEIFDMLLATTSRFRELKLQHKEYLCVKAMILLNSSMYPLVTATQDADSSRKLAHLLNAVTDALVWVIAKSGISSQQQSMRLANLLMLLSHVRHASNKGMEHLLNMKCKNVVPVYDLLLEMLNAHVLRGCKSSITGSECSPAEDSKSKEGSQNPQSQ
Estrogen receptor (Homo sapiens), sequence (P03372 whole entry, looked up): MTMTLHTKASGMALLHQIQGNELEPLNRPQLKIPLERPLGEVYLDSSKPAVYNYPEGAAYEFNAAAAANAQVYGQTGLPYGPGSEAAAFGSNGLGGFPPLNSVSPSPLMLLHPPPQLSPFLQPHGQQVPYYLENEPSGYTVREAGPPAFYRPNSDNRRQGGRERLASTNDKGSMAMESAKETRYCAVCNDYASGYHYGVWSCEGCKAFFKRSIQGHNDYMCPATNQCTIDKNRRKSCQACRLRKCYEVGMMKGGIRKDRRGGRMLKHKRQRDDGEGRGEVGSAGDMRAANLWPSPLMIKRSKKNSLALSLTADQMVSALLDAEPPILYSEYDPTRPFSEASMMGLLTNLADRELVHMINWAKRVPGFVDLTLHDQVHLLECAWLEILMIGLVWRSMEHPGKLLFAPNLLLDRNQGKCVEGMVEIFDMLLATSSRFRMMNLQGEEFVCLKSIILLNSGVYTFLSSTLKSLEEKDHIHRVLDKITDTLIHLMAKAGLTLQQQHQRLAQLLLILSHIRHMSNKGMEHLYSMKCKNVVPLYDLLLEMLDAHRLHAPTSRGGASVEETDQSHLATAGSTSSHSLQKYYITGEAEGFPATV
Androgen receptor (Homo sapiens), sequence (P10275 whole entry, looked up): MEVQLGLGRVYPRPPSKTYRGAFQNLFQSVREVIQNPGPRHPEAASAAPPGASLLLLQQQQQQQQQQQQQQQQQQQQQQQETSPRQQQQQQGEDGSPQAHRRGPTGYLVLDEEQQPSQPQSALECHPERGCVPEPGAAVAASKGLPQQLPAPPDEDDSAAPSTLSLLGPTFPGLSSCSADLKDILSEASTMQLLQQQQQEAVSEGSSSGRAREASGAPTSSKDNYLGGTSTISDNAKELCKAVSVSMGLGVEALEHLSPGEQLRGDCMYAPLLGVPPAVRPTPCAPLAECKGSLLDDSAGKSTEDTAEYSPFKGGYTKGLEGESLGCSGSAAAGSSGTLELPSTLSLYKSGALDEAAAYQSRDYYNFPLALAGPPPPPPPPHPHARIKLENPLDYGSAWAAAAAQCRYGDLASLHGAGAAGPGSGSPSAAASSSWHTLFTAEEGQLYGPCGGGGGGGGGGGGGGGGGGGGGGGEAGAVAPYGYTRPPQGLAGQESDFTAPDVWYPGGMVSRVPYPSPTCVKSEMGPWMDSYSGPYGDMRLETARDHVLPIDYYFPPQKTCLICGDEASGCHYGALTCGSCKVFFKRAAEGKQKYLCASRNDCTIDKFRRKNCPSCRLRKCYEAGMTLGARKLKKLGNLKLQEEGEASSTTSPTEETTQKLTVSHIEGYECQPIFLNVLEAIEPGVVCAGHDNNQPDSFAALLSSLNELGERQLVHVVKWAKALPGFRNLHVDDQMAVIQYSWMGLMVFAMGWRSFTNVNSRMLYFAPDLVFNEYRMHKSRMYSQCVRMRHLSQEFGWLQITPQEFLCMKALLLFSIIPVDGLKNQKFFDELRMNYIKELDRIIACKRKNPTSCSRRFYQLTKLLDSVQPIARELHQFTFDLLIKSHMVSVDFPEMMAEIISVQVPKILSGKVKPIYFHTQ

Take `CC(C)(C)CC(C)(C)c1ccc(OCCOCC[N+](C)(C)Cc2ccccc2)cc1`: the Potency result in [1], in experiment [3], in experiment [4], in experiment [5], in [8] and in experiment [10] was “inactive” each time. For the same compound, the Potency result in experiment [15] and in experiment [17] was “inactive” each time. For the same compound, the Potency is 43.2 µM (active) and 21.1 µM (active) in experiment [2]; 48.5 µM (active) in experiment [6]; 61.1 µM (active) and inactive in [7]; 4.22 µM (active) in [9]; 26.6 µM (active) in experiment [11]; 27.3 µM (active) and 21.1 µM (active) in experiment [12]. Also, the Potency is 27.3 µM (active) and 16.8 µM (active) in experiment [13]; 27.3 µM (active) and 15 µM (active) in experiment [14]. In experiment [16], the compound was called inactive.
For the compound `CCCCCCC[N+](CC)(CC)CCCCc1ccc(Cl)cc1`, the Potency was 26.6 µM (active) in experiment [1]; 6.68 µM (active) in [2]; 0.168 µM (active) in experiment [9]; 5.96 µM (active) in experiment [12]; 9.44 µM (active) in [13]. Moreover, the Potency entry in experiment [3], in [4], in [5], in experiment [6], in [7] and in experiment [8] was “inactive” throughout. Besides, the Potency result in experiment [10], in experiment [14] and in experiment [15] was “inactive” in each case. Further, in [16], the outcome was inactive.
`Nc1c2ccccc2nc2ccccc12`: the Potency result in experiment [1], in experiment [2], in [3], in [4], in experiment [7] and in [8] was “inactive” throughout. Besides, in experiment [15], the Potency entry is “inactive”. For the same compound, the Potency in [13] is 2.14 µM (active) and 3.35 µM (active).
Consider `O=C1c2ccccc2Cc2ccccc21`, for which the Potency result in experiment [1], in experiment [2], in experiment [18], in experiment [5], in experiment [8] and in experiment [9] was “inactive” throughout. The Potency result in experiment [10], in experiment [12], in [13], in experiment [14], in experiment [15] and in experiment [17] was “inactive” each time. Further, the Potency in experiment [4] was 6.16 µM (active); in experiment [6] it was 6.91 µM (active). Moreover, in experiment [16], the compound was classed as inactive.
As to `c1cc(C(c2ccc(OCC3CO3)cc2)c2ccc(OCC3CO3)cc2)ccc1OCC1CO1` (stereo unspecified), the Potency result in [1], in experiment [2], in [18], in experiment [4], in [5] and in experiment [8] was “inactive” each time. For the same compound, the Potency result in experiment [12], in [19], in experiment [14] and in [15] was “inactive” throughout. Also, the values for the Potency in experiment [6] and in experiment [9] were 61.1 µM (active) and 54.5 µM (active), respectively. In [16], the call was inactive.
As to `C[C@H](CCC(=O)O)[C@H]1CC[C@H]2[C@@H]3CC[C@@H]4C[C@H](O)CC[C@]4(C)[C@H]3CC[C@]12C`, the Potency result in experiment [1], in experiment [2], in experiment [18], in experiment [4], in experiment [5] and in experiment [6] was “inactive” throughout. Besides, the Potency result in experiment [7], in experiment [8], in experiment [12] and in experiment [15] was “inactive” in each case. The Potency in [13] was 48.4 µM (active) and 48.6 µM (active); in experiment [14] it was 19.3 µM (active).
For the compound `Cc1ccc(-n2nc(C(C)(C)C)cc2NC(=O)Nc2ccc(OCCN3CCOCC3)c3ccccc23)cc1`, the Potency entry in experiment [1], in [2], in experiment [3], in [4], in [5] and in experiment [6] was “inactive” each time. In addition, the Potency result in experiment [7], in experiment [8], in experiment [9], in [10], in [12] and in experiment [14] was “inactive” each time. For the same compound, the Potency result in experiment [15] and in experiment [17] was “inactive” in each case. Besides, the Potency in [11] is 26.6 µM (active); in [13], 7.5 µM (active). In addition, the result in experiment [16] was inactive.
Regarding `CCCCCCCC/C=C\CCCCCCCCOCCO`, the Potency was 63.1 µM (active) in experiment [1]; 20 µM (active) in experiment [2]; 2.51 µM (active) in [18]; 63.1 µM (active) in experiment [7]; 14.1 µM (active) in [9]; 28.2 µM (active) in [12]. Further, the Potency in experiment [13] is 28.2 µM (active); in experiment [14], 28.2 µM (active); in experiment [17], 89.1 µM (active). For the same compound, the Potency entry in experiment [4], in experiment [5], in experiment [8] and in experiment [15] was “inactive” throughout. Also, the result in experiment [16] was inactive.

Values taken from PubChem BioAssay (Tox21).
